About 79,000 compounds went through this panel and 15% of them were active in at least one assay; those are over-represented in the sample as a whole. Values without a mark were called inactive. Activity calls are given as the source filed them. Rule as the data show it: active = growth inhibition above about 70%; inactive = the rest.

Drawing on PubChem BioAssay (NCI), this text covers growth inhibition for 6 compounds.

Assay [1] can be described thus: NCI Yeast Anticancer Drug Screen. Data for the rad50 strain (AID 155).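 Also: 0% = growth of vehicle-only cultures of the same strain.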 Particulars: S. cerevisiae rad50 strain growth inhibition, stronger effect = higher value. In short, it runs like this:
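Relative growth inhibition (compound vs vehicle) was measured in yeast with a defined repair-gene alteration.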

A short description of assay [2]: NCI Yeast Anticancer Drug Screen. Data for the mec2-1 strain (AID 157). As to conditions: S. cerevisiae mec2-1 strain, stronger effect = higher value. In short, it runs like this: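 Strain: mec2-1 (DNA repair/cell cycle alteration). Compound exposure, then growth measured; inhibition expressed relative to vehicle.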
The nature of assay [3]: NCI Yeast Anticancer Drug Screen. Data for the sgs1 mgt1 strain (AID 161).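 Also: 0% = growth of cultures given vehicle only.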 Particulars: S. cerevisiae sgs1 mgt1 strain, stronger effect = higher value. The method in brief: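 Mutant yeast exposed to compound; growth scored against vehicle-only wells.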
A short description of assay [4]: NCI Yeast Anticancer Drug Screen. Data for the cln2 rad14 strain (AID 165).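 Also: 0% = growth equal to vehicle treated cultures.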 As to conditions: S. cerevisiae cln2 rad14 strain, stronger effect = higher value. In short, it runs like this: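 Compounds are applied to the cln2 rad14 yeast strain, and growth is then compared with that of vehicle-treated cultures to give inhibition.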
Assay [5] can be described thus: NCI Yeast Anticancer Drug Screen. Data for the bub3 strain (AID 167). Particulars: S. cerevisiae bub3 mutant strain, stronger effect = higher value. The method in brief:
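Screening used yeast with an engineered genetic alteration affecting cell cycle control. Compound-exposed cultures were compared with vehicle cultures, and reduced growth was taken as inhibition.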

The nature of assay [6]: NCI Yeast Anticancer Drug Screen. Data for the mlh1 rad18 strain (AID 175). As to conditions: S. cerevisiae mlh1 rad18 strain growth inhibition, stronger effect = higher value. The method in brief:
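Read-out is yeast growth inhibition, calculated against vehicle-only controls. The compound was applied to a strain engineered with DNA damage repair alterations.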

Where [7] appears, read: at 5.0 µM (retest, dose inferred, filed as 0.5).
The mark [8] stands for this setting: at 50.0 µM (retest, dose inferred, filed as 5.0).

`CN(C)C(=O)c1ccccc1SC(=S)NCc1ccccc1`: the growth inhibition in assay [1] (setting [7]) is 0%; in assay [1] (setting [8]), 99% (active); in assay [1] (at 50.0 µM) it was 98.1% (active); in assay [2] (setting [7]), -2%; in assay [2] (setting [8]), 99% (active); in assay [2] (at 50.0 µM), 91.3% (active). Besides, the growth inhibition in assay [3] (setting [7]) was 2%; in assay [3] (setting [8]) it was 93% (active); in assay [3] (at 50.0 µM) it was 95.8% (active); in assay [4] (setting [7]), -3%; in assay [4] (setting [8]), 99% (active); in assay [4] (at 50.0 µM), 95.3% (active). For the same compound, the growth inhibition in assay [5] (setting [7]) was -7%; in assay [5] (setting [8]), 99% (active); in assay [5] (at 50.0 µM), 88.2% (active); in assay [6] (setting [7]), -3%; in assay [6] (setting [8]), 98% (active); in assay [6] (at 50.0 µM), 96.6% (active).

With `O=C1CC(O)C=C1Nc1ccc(Cl)cc1` (stereo not drawn), the growth inhibition in assay [1] (setting [7]) was 3%; in assay [1] (setting [8]), 14%; in assay [1] (at 50.0 µM), 98.8% (active); in assay [2] (setting [7]) it was -3%; in assay [2] (setting [8]), 29%; in assay [2] (at 50.0 µM), 98.2% (active). Also, the growth inhibition in assay [3] (setting [7]) was -6%; in assay [3] (setting [8]) it was 4%; in assay [3] (at 50.0 µM) it was 98.7% (active); in assay [4] (setting [7]), -8%; in assay [4] (setting [8]), -8%; in assay [4] (at 50.0 µM) it was 98.5% (active). The growth inhibition in assay [5] (setting [7]) was -9%; in assay [5] (setting [8]), -22%; in assay [5] (at 50.0 µM), 97.8% (active); in assay [6] (setting [7]) it was 0%; in assay [6] (setting [8]), 7%; in assay [6] (at 50.0 µM) it was 98.5% (active).

Take `O=[N+]([O-])c1c(I)ccc2ccccc12`: the growth inhibition in assay [1] (setting [7]) is -24%; in assay [1] (setting [8]), 90% (active); in assay [1] (at 50.0 µM), 41.9%; in assay [2] (setting [7]), 0%; in assay [2] (setting [8]), 89% (active); in assay [2] (at 50.0 µM) it was -0.95%. Further, the growth inhibition is -6% in assay [3] (setting [7]); 95% (active) in assay [3] (setting [8]); 17.6% in assay [3] (at 50.0 µM); -9% in assay [4] (setting [7]); 41% in assay [4] (setting [8]); 11.5% in assay [4] (at 50.0 µM). For the same compound, the growth inhibition is -2% in assay [5] (setting [7]); 66% in assay [5] (setting [8]); 5.25% in assay [5] (at 50.0 µM); 1% in assay [6] (setting [7]); 94% (active) in assay [6] (setting [8]); 36.5% in assay [6] (at 50.0 µM).

On to `O=C(OCc1ccccc1CN1CCOCC1)c1cccc(Br)c1`, for which the growth inhibition in assay [1] (setting [7]) is 2%; in assay [1] (setting [8]), 32%; in assay [1] (at 50.0 µM) it was 43.5%; in assay [2] (setting [7]) it was -4%; in assay [2] (setting [8]), 3%; in assay [2] (at 50.0 µM) it was 9.4%. Further, the growth inhibition in assay [3] (setting [7]) is -4%; in assay [3] (setting [8]), 82% (active); in assay [3] (at 50.0 µM) it was 82.8% (active); in assay [4] (setting [7]), -5%; in assay [4] (setting [8]) it was -3%; in assay [4] (at 50.0 µM), -4.15%. The growth inhibition was 2% in assay [5] (setting [7]); 42% in assay [5] (setting [8]); 52.2% in assay [5] (at 50.0 µM); 21% in assay [6] (setting [7]); 40% in assay [6] (setting [8]); 6.65% in assay [6] (at 50.0 µM).

On to `FC(F)(F)c1ccc(Cl)c(NC(=S)SC2CCCCC2)c1`, for which the growth inhibition in assay [1] (setting [7]) was 5%; in assay [1] (setting [8]), 95% (active); in assay [1] (at 50.0 µM), 98.5% (active); in assay [2] (setting [7]) it was 0%; in assay [2] (setting [8]) it was 97% (active); in assay [2] (at 50.0 µM) it was 99.2% (active). Moreover, the growth inhibition in assay [3] (setting [7]) is 7%; in assay [3] (setting [8]) it was 99% (active); in assay [3] (at 50.0 µM), 99.3% (active); in assay [4] (setting [7]), -30%; in assay [4] (setting [8]) it was 88% (active); in assay [4] (at 50.0 µM), 98.5% (active). The growth inhibition in assay [5] (setting [7]) was 0%; in assay [5] (setting [8]) it was 98% (active); in assay [5] (at 50.0 µM), 98.8% (active); in assay [6] (setting [7]), 7%; in assay [6] (setting [8]), 97% (active); in assay [6] (at 50.0 µM) it was 98.4% (active).

In the case of `Nc1ncnc2nc(-c3ccc(C[P+](c4ccccc4)(c4ccccc4)c4ccccc4)cc3)[nH]c12`, the growth inhibition in assay [1] (setting [7]) was -6%; in assay [1] (setting [8]), 77% (active); in assay [1] (at 50.0 µM), 72% (active); in assay [2] (setting [7]), 11%; in assay [2] (setting [8]), 43%; in assay [2] (at 50.0 µM), 66.2%. The growth inhibition in assay [3] (setting [7]) was 0%; in assay [3] (setting [8]) it was 78% (active); in assay [3] (at 50.0 µM) it was 73.8% (active); in assay [4] (setting [7]) it was -10%; in assay [4] (setting [8]), 61%; in assay [4] (at 50.0 µM), 62.6%. Also, the growth inhibition in assay [5] (setting [7]) was 11%; in assay [5] (setting [8]) it was 61%; in assay [5] (at 50.0 µM) it was 54.8%; in assay [6] (setting [7]), -6%; in assay [6] (setting [8]), 83% (active); in assay [6] (at 50.0 µM), 69.8%.
